Records with an inconclusive call do not appear. Activity calls are given as the source filed them. Calls come from the whole dose curve; as a rule, active = well fitted curve in the direction sought with a large enough effect; inconclusive = small, poorly fitted or top-dose-only effect, or another doubt; inactive = no such curve, though single readings can be large; an effect the other way counts as inactive or inconclusive.
Tests used:
[1] = Quantitative High-Throughput drug screen in 47 multiple myeloma cell lines against the NCATS MIPE library collection: KMS12BM_JCRB cell viability assay (AID 1918971); note: nearly all actives have a fitted effect of over 35% in size; note: potency is the fitted concentration of half-maximal effect
In short: (§1)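 qHTS of the MIPE 4.0 collection: 500 myeloma cells/well, 48 h drug exposure at 37C in 5% CO2, then CellTiter-Glo for 5 min at room temperature before luminescence reading.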

[2] = Quantitative High-Throughput drug screen in 47 multiple myeloma cell lines against the NCATS MIPE library collection: KMS12PE_JCRB cell viability assay (AID 1918972); note: nearly all actives have a fitted effect of over 30% in size; note: potency is the fitted concentration of half-maximal effect
In short: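 Inhibition of cell viability is measured here. Each line was plated at 500 cells per well, treated with MIPE 4.0 drugs, kept 48 hours at 37C, then assayed for ATP content by CellTiter-Glo luminescence.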

[3] = Quantitative High-Throughput drug screen in 47 multiple myeloma cell lines against the NCATS MIPE library collection: KMS26_JCRB cell viability assay (AID 1918975); note: nearly all actives have a fitted effect of over 45% in size; note: potency is the fitted concentration of half-maximal effect
In short: as §1

[4] = Quantitative High-Throughput drug screen in 47 multiple myeloma cell lines against the NCATS MIPE library collection: MMM1_PLB cell viability assay (AID 1918976); note: nearly all actives have a fitted effect of over 35% in size; note: potency is the fitted concentration of half-maximal effect
In short: (§2)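 ATP-based luminescence (CellTiter-Glo, 5 min RT incubation) quantified surviving cells following two days' treatment with MIPE 4.0 agents at 37 °C, 5% CO2.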

[5] = Quantitative High-Throughput drug screen in 47 multiple myeloma cell lines against the NCATS MIPE library collection: NCIH929_DSMZ cell viability assay (AID 1918978); note: nearly all actives have a fitted effect of over 35% in size; note: potency is the fitted concentration of half-maximal effect
In short: as §2

[6] = Quantitative High-Throughput drug screen in 47 multiple myeloma cell lines against the NCATS MIPE library collection: OCIMY1_PLB cell viability assay (AID 1918979); note: nearly all actives have a fitted effect of over 35% in size; note: potency is the fitted concentration of half-maximal effect
In short: as §2

[7] = Quantitative High-Throughput drug screen in 47 multiple myeloma cell lines against the NCATS MIPE library collection: MM1S_ATCC cell viability assay (AID 1918980); note: nearly all actives have a fitted effect of over 45% in size; note: potency is the fitted concentration of half-maximal effect
In short: as §2

[8] = Quantitative High-Throughput drug screen in 47 multiple myeloma cell lines against the NCATS MIPE library collection: MM1R_ATCC cell viability assay (AID 1918981); note: nearly all actives have a fitted effect of over 35% in size; note: potency is the fitted concentration of half-maximal effect
In short: as §2

[9] = Quantitative High-Throughput drug screen in 47 multiple myeloma cell lines against the NCATS MIPE library collection: LP1_DSMZ cell viability assay (AID 1918982); note: nearly all actives have a fitted effect of over 35% in size; note: potency is the fitted concentration of half-maximal effect
In short: as §2

[10] = Quantitative High-Throughput drug screen in 47 multiple myeloma cell lines against the NCATS MIPE library collection: KMS28PE_JCRB cell viability assay (AID 1918983); note: nearly all actives have a fitted effect of over 35% in size; note: potency is the fitted concentration of half-maximal effect
In short: as §2

[11] = Quantitative High-Throughput drug screen in 47 multiple myeloma cell lines against the NCATS MIPE library collection: OCIMY5_PLB cell viability assay (AID 1918988); note: nearly all actives have a fitted effect of over 65% in size; note: potency is the fitted concentration of half-maximal effect
In short: as §2

[12] = Quantitative High-Throughput drug screen in 47 multiple myeloma cell lines against the NCATS MIPE library collection: OPM1_PLB cell viability assay (AID 1918989); note: nearly all actives have a fitted effect of over 40% in size; note: potency is the fitted concentration of half-maximal effect
In short: as §2

[13] = Quantitative High-Throughput drug screen in 47 multiple myeloma cell lines against the NCATS MIPE library collection: SKMM1_PLB cell viability assay (AID 1919863); details: SKMM1 myeloma viability, CellTiter-Glo ATP, 48 h; viability: active compounds read low; note: nearly all actives have a fitted effect of over 35% in size; note: potency is the fitted concentration of half-maximal effect
In short: as §2

[14] = Quantitative High-Throughput drug screen in 47 multiple myeloma cell lines against the NCATS MIPE library collection: U266_ATCC cell viability assay (AID 1919864); note: nearly all actives have a fitted effect of over 35% in size; note: potency is the fitted concentration of half-maximal effect
In short: as §2

[15] = Quantitative High-Throughput drug screen in 47 multiple myeloma cell lines against the NCATS MIPE library collection: KMS20_JCRB cell viability assay (AID 1918973); note: nearly all actives have a fitted effect of over 45% in size
In short: (§3)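 Myeloma cell lines, 500 cells per well, exposed to MIPE 4.0 library compounds for 48 h at 37C, 5% CO2. Viability from ATP by CellTiter-Glo luminescence; normalised to DMSO (100%) and media-only (0%) wells.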

[16] = Quantitative High-Throughput drug screen in 47 multiple myeloma cell lines against the NCATS MIPE library collection: MOLP8_DSMZ cell viability assay (AID 1918977); note: nearly all actives have a fitted effect of over 45% in size; note: potency is the fitted concentration of half-maximal effect
In short: as §2

[17] = Quantitative High-Throughput drug screen in 47 multiple myeloma cell lines against the NCATS MIPE library collection: L363_DSMZ cell viability assay (AID 1918984); details: L363 myeloma viability, CellTiter-Glo ATP luminescence, 48 h; viability (% of control): at 45.8 µM (top of the series); note: nearly all actives have a fitted effect of over 40% in size; note: potency is the fitted concentration of half-maximal effect
In short: as §2

[18] = Quantitative High-Throughput drug screen in 47 multiple myeloma cell lines against the NCATS MIPE library collection: KMS21BM_JCRB cell viability assay (AID 1918974); details: ATP luminescence, 48 h; viability: at 45.8 µM (top of the series); note: potency is the fitted concentration of half-maximal effect
In short: as §3

[19] = Quantitative High-Throughput drug screen in 47 multiple myeloma cell lines against the NCATS MIPE library collection: OCIMY7_PLB cell viability assay (AID 1918987); details: OCI-MY7 myeloma viability, CellTiter-Glo ATP, 48 h; viability (% of DMSO): at 45.8 µM (top of the series); note: nearly all actives have a fitted effect of over 65% in size; note: potency is the fitted concentration of half-maximal effect
In short: as §2

[20] = Quantitative High-Throughput drug screen in 47 multiple myeloma cell lines against the NCATS MIPE library collection: KMS34_JCRB cell viability assay (AID 1918985); note: nearly all actives have a fitted effect of over 40% in size; note: potency is the fitted concentration of half-maximal effect
In short: as §2

Fc1ccc(CNc2ncnc3ccc(F)cc23)cc1
inactive: Potency [3] | viability [13] 104%
active: Potency [1] 3.72 µM | Potency [2] 4.69 µM | Potency [4] 4.18 µM | Potency [5] 16.6 µM | Potency [6] 14.8 µM | Potency [7] 14.8 µM | Potency [8] 10.5 µM | Potency [9] 2.64 µM | Potency [10] 11.8 µM | Potency [11] 16.6 µM | Potency [12] 16.6 µM | Potency [14] 13.2 µM

CN1CC(=O)N2C(Cc3c([nH]c4ccccc34)[C@H]2c2ccc3c(c2)OCO3)C1=O (some centres not stated)
active: Potency [1] 1.32 µM
inactive: Potency [2] | Potency [15] | Potency [16] | Potency [5] | Potency [6] | Potency [8] | Potency [10] | Potency [17] | Potency [12] | viability [13] 129% | Potency [14]

CCCC1OC2C[C@@H]3[C@H]4CCC5=CC(=O)C=C[C@]5(C)[C@H]4C(O)C[C@]3(C)[C@]2(C(=O)CO)O1 (some centres not stated)
active: Potency [1] 20.9 µM | Potency [4] 0.0066 µM | Potency [5] 0.296 µM | Potency [7] 0.0743 µM | Potency [9] 0.0066 µM | Potency [10] 20.9 µM | Potency [17] 0.0662 µM | Potency [11] 0.0372 µM | Potency [14] 16.6 µM
inactive: Potency [2] | Potency [3] | Potency [6]

O=c1cc(-c2ccc(O)c(O)c2)oc2cc(O)cc(O)c12
inactive: Potency [1] | Potency [2] | Potency [3] | Potency [8]
active: Potency [18] 2.09 µM

C=CC[N+]1([C@H]2C[C@H]3[C@@H]4CC[C@H]5C[C@H](O)[C@@H](N6CCOCC6)C[C@]5(C)[C@@H]4CC[C@]3(C)[C@H]2OC(C)=O)CCCC1
inactive: Potency [1] | Potency [2] | Potency [15] | Potency [6] | Potency [8] | Potency [19] | Potency [12] | Potency [14]
active: Potency [7] 18.7 µM

CC(C)=CCCC(C)=CCCC(C)=CCCC(C)=CCCC(C)=CCCC(C)=CCCC(C)=CCCC(C)=CCCC(C)=CCO
active: Potency [16] 9.35 µM
inactive: Potency [1] | Potency [2] | Potency [3] | Potency [4] | Potency [5] | Potency [6] | Potency [7] | Potency [8] | Potency [9] | Potency [10] | Potency [17] | Potency [20] | Potency [19] | Potency [12]

CCOC(=O)[C@H]1O[C@H]1C(=O)N[C@@H](CC(C)C)C(=O)NCCC(C)C
active: Potency [1] 10.5 µM | Potency [11] 29.6 µM | Potency [14] 10.5 µM
inactive: Potency [2] | Potency [15] | Potency [5] | Potency [6] | Potency [8] | Potency [9] | Potency [19]

O=C(Nc1ncc(SCCN2CCCC2)s1)[C@]1(c2ccc(S(=O)(=O)C3CC3)cc2)C[C@@H]1C1CCCCC1
active: Potency [1] 23.5 µM | Potency [2] 5.26 µM | Potency [3] 23.5 µM | Potency [4] 14.8 µM | Potency [5] 20.9 µM | Potency [6] 26.4 µM | Potency [7] 20.9 µM | Potency [8] 16.6 µM | Potency [9] 20.9 µM | Potency [10] 23.5 µM | Potency [17] 7.43 µM | Potency [20] 18.7 µM | Potency [19] 18.7 µM | Potency [11] 14.8 µM | Potency [12] 16.6 µM | Potency [13] 23.5 µM | Potency [14] 8.33 µM

Cc1ccc(S(=O)(=O)Nc2nc3ccccc3nc2Nc2ccc3nsnc3c2)cc1
active: Potency [1] 11.5 µM | Potency [2] 0.407 µM | Potency [4] 3.63 µM | Potency [16] 6.45 µM | Potency [5] 7.24 µM | Potency [7] 0.575 µM | Potency [19] 1.44 µM | Potency [12] 1.15 µM | Potency [13] 7.24 µM

Cc1ccc(NC(=O)c2ccc(CN3CCN(C)CC3)cc2)cc1Nc1nc(-c2cccnc2)cs1
active: Potency [1] 23.5 µM | Potency [2] 18.7 µM | Potency [4] 18.7 µM | Potency [5] 23.5 µM | Potency [8] 20.9 µM | Potency [10] 16.6 µM | Potency [17] 9.35 µM | Potency [19] 14.8 µM | Potency [11] 23.5 µM | Potency [12] 9.35 µM | Potency [13] 23.5 µM | Potency [14] 23.5 µM

CN(C)CCCNC(=O)c1ccc(-c2cc(O)c3ncccc3c2)cc1
active: Potency [1] 9.35 µM | Potency [2] 20.9 µM | Potency [4] 11.8 µM | Potency [5] 23.5 µM | Potency [7] 20.9 µM | Potency [8] 20.9 µM | Potency [9] 8.33 µM | Potency [10] 9.35 µM | Potency [17] 20.9 µM | Potency [11] 20.9 µM | Potency [12] 16.6 µM | Potency [13] 14.8 µM | Potency [14] 20.9 µM

C[C@H](c1ccc(F)cc1CCCC(=O)O)N(c1cc(F)ccc1F)S(=O)(=O)c1ccc(Cl)cc1
inactive: Potency [2] | Potency [6]
active: Potency [1] 1.48 µM | Potency [3] 0.743 µM | Potency [5] 6.62 µM | Potency [7] 10.5 µM | Potency [19] 13.2 µM | Potency [11] 14.8 µM

Nc1ccn([C@@H]2O[C@H](CO)[C@@H](O)[C@H]2O)c(=O)n1
inactive: Potency [1] | Potency [2] | Potency [3] | Potency [16] | Potency [5] | Potency [9] | Potency [10] | Potency [11] | Potency [12]
active: Potency [8] 0.0526 µM

CCCCOCCOc1nc(-c2ccc(C(=O)O)c(F)c2)sc1C
inactive: Potency [2] | Potency [4] | Potency [16] | Potency [5] | Potency [8] | Potency [9] | Potency [17] | viability [13] 118%
active: Potency [1] 0.418 µM | Potency [7] 13.2 µM | Potency [11] 14.8 µM

Source: PubChem BioAssay (NCATS)
